Laboratory results as given in PubChem BioAssay (NCI).
Compounds without any hit were thinned out: in the full panel of roughly 83,000, 20% have a hit.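 Treatment: one concentration, 48 hours, 96-well format. Scoring: percent growth, with anything below 10 considered active.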 Calls of active or inactive are those of the source.

Experiments:
Assay in all cases: NCI-60 one-dose screen, 48 h (100 = growth as untreated, 0 = no growth, -100 = all killed)
Conditions in all cases: 10 µM unless noted
HT29 colon = system: HT29 colon
SNB-75 CNS = system: SNB-75 CNS
SNB-19 CNS = system: SNB-19 CNS
U251 CNS = system: U251 CNS
PC-3 prostate = system: PC-3 prostate
SK-MEL-5 melanoma = system: SK-MEL-5 melanoma
UACC-62 melanoma = system: UACC-62 melanoma
LOX IMVI melanoma = system: LOX IMVI melanoma
SK-MEL-2 melanoma = system: SK-MEL-2 melanoma
EKVX NSCLC = system: EKVX NSCLC
SN12C renal = system: SN12C renal
UO-31 renal = system: UO-31 renal
TK-10 renal = system: TK-10 renal
ACHN renal = system: ACHN renal
CAKI-1 renal = system: CAKI-1 renal
CCRF-CEM leukemia = system: CCRF-CEM leukemia
MOLT-4 leukemia = system: MOLT-4 leukemia
SR leukemia = system: SR leukemia
SK-MEL-28 melanoma = system: SK-MEL-28 melanoma
A498 renal = system: A498 renal

Measured: growth

CN(C)c1ccc(/C=C\c2ccnc3ccccc23)cc1
inactive: HT29 colon 51.7% | SNB-75 CNS 40.9% | SNB-19 CNS 79.9% | U251 CNS 73.9% | PC-3 prostate 67.3% | SK-MEL-5 melanoma 65.2% | UACC-62 melanoma 72.8% | LOX IMVI melanoma 72.7% | SK-MEL-2 melanoma 18.7% | EKVX NSCLC 34.5% | SN12C renal 76.1% | UO-31 renal 34.6% | TK-10 renal 55.9% | ACHN renal 70.6% | CAKI-1 renal 77.2% | CCRF-CEM leukemia 29.5% | MOLT-4 leukemia 66.7%
active: SR leukemia -32.4%

O=C(CSCC(=O)N/N=C/c1ccccc1O)N/N=C\c1ccccc1O
inactive: HT29 colon 42.7% | SNB-75 CNS 36.8% | SNB-19 CNS 31.2% | U251 CNS 26.8% | PC-3 prostate 25% | SK-MEL-5 melanoma 24% | LOX IMVI melanoma 12.4% | SK-MEL-28 melanoma 40.4% | SK-MEL-2 melanoma 16.7% | EKVX NSCLC 44.8% | SN12C renal 29% | TK-10 renal 24.4% | ACHN renal 11.9% | CAKI-1 renal 11.4% | A498 renal 99.1%
active: UO-31 renal 7.47% | CCRF-CEM leukemia 3.39% | MOLT-4 leukemia -4.94% | SR leukemia 3.96%

CSc1nc2c(c(=O)n1C)C(c1ccccc1)C1=C(N2)/C(=C/c2ccccc2)CCC1 (stereo not drawn)
inactive: HT29 colon 53.7% | SNB-75 CNS 57.9% | SNB-19 CNS 66.1% | U251 CNS 48.8% | PC-3 prostate 48.1% | SK-MEL-5 melanoma 40% | UACC-62 melanoma 58.2% | SK-MEL-28 melanoma 78.7% | SK-MEL-2 melanoma 29.5% | EKVX NSCLC 39.1% | SN12C renal 55.4% | UO-31 renal 34.9% | TK-10 renal 51% | ACHN renal 57.3% | CAKI-1 renal 20.7% | A498 renal 81.4% | CCRF-CEM leukemia 20.6% | MOLT-4 leukemia 27.5%
active: SR leukemia -14.2%

O=C1C2C3C=CC(O3)C2C(=O)N1Nc1ccccc1 (stereo not drawn)
inactive: HT29 colon 112% | SNB-75 CNS 93.3% | SNB-19 CNS 111% | U251 CNS 109% | PC-3 prostate 97.5% | SK-MEL-5 melanoma 109% | UACC-62 melanoma 100% | LOX IMVI melanoma 98% | SK-MEL-2 melanoma 133% | EKVX NSCLC 101% | UO-31 renal 101% | TK-10 renal 103% | ACHN renal 103% | CAKI-1 renal 93.5% | A498 renal 68.1% | CCRF-CEM leukemia 96.1% | MOLT-4 leukemia 101% | SR leukemia 126%

Cc1cc(CC(=O)O)n(C)c1C(=O)c1ccc(Cl)cc1
inactive: HT29 colon 109% | SNB-75 CNS 121% | SNB-19 CNS 108% | U251 CNS 99.5% | PC-3 prostate 99.5% | SK-MEL-5 melanoma 98.7% | LOX IMVI melanoma 97.9% | SK-MEL-28 melanoma 122% | SK-MEL-2 melanoma 115% | EKVX NSCLC 102% | SN12C renal 109% | UO-31 renal 104% | TK-10 renal 108% | ACHN renal 101% | CAKI-1 renal 96% | A498 renal 123% | CCRF-CEM leukemia 95.6% | MOLT-4 leukemia 98.3% | SR leukemia 107%

S=C(c1ccccc1)N1CCN(c2cccc(Cl)c2)CC1
inactive: HT29 colon 94.8% | SNB-75 CNS 110% | SNB-19 CNS 107% | U251 CNS 99.6% | PC-3 prostate 75.3% | SK-MEL-5 melanoma 95.6% | UACC-62 melanoma 91.1% | LOX IMVI melanoma 105% | SK-MEL-2 melanoma 100% | EKVX NSCLC 99.5% | SN12C renal 100% | UO-31 renal 93.2% | TK-10 renal 110% | ACHN renal 104% | CAKI-1 renal 88.7% | CCRF-CEM leukemia 84.1% | MOLT-4 leukemia 85.2% | SR leukemia 82.4%

CC(C)[C@H]1CC[C@H]2[C@@H](CC[C@H]3[C@](C)(CN)CCC[C@]23C)C1
inactive: SNB-75 CNS 69% | SNB-19 CNS 98.1% | PC-3 prostate 65.1% | SK-MEL-5 melanoma 99.5% | UACC-62 melanoma 92.7% | SK-MEL-28 melanoma 102% | SK-MEL-2 melanoma 80.3% | EKVX NSCLC 68.5% | SN12C renal 85.9% | UO-31 renal 70.1% | TK-10 renal 89.6% | ACHN renal 84% | CAKI-1 renal 87.6% | A498 renal 81.3% | CCRF-CEM leukemia 48.3% | MOLT-4 leukemia 37.2%
active: HT29 colon -57.7% | U251 CNS 6.81%

COc1cc(C2NC(c3ccc(Cl)cc3)C(C)C(=NC(=O)c3cnccn3)C2C)cc(OC)c1OC (stereo not drawn)
inactive: HT29 colon 67.8% | SNB-75 CNS 90.9% | SNB-19 CNS 86.7% | U251 CNS 77.9% | PC-3 prostate 88.8% | SK-MEL-5 melanoma 82.3% | UACC-62 melanoma 101% | SK-MEL-28 melanoma 110% | SK-MEL-2 melanoma 97.3% | EKVX NSCLC 99.3% | SN12C renal 107% | UO-31 renal 83% | TK-10 renal 103% | ACHN renal 102% | CAKI-1 renal 84.7% | A498 renal 112% | CCRF-CEM leukemia 92.4% | MOLT-4 leukemia 85.3% | SR leukemia 106%

N#Cc1cnc2cc(OC[C@H](O)CO)c(NC(=O)CC3CSSC3)cc2c1Nc1ccc(OCc2cccc(F)c2)c(Cl)c1
inactive: UO-31 renal 47.6% | ACHN renal 20.8% | CAKI-1 renal 70.1%
active: HT29 colon -77.8% | SNB-75 CNS -92.3% | SNB-19 CNS -64.6% | U251 CNS -69.2% | PC-3 prostate -100% | SK-MEL-5 melanoma -95.9% | LOX IMVI melanoma -86.3% | SK-MEL-28 melanoma -84.6% | SK-MEL-2 melanoma -70.6% | EKVX NSCLC -69.9% | SN12C renal -65.7% | TK-10 renal -70.5% | A498 renal -71.5% | CCRF-CEM leukemia -81.8% | MOLT-4 leukemia -90.1% | SR leukemia -72.6%

COc1ccc(C2=NNC(c3cc(Cc4ccc(O)c(C5CC(c6ccc(OC)cc6)=NN5)c4)ccc3O)C2)cc1 (stereo not drawn)
inactive: HT29 colon 92.2% | SNB-75 CNS 46.6% | SNB-19 CNS 48.2% | U251 CNS 24.8% | PC-3 prostate 42.4% | SK-MEL-5 melanoma 47.4% | UACC-62 melanoma 49.2% | SK-MEL-28 melanoma 79.4% | SK-MEL-2 melanoma 20.1% | EKVX NSCLC 30.9% | SN12C renal 52.1% | TK-10 renal 45.5% | ACHN renal 46.3% | A498 renal 103% | CCRF-CEM leukemia 11.6% | MOLT-4 leukemia 18.4% | SR leukemia 16%
active: UO-31 renal -2.57% | CAKI-1 renal -30.5%

COc1ccc(OC)c(/C=C/c2nc(=S)n(-c3ccc(Cl)cc3)[nH]2)c1
inactive: HT29 colon 65.4% | SNB-75 CNS 42.5% | SNB-19 CNS 51.2% | U251 CNS 53.3% | PC-3 prostate 58.6% | SK-MEL-5 melanoma 32.5% | UACC-62 melanoma 42.8% | SK-MEL-28 melanoma 72.7% | SK-MEL-2 melanoma 71.2% | EKVX NSCLC 75.2% | SN12C renal 66.2% | UO-31 renal 47.1% | TK-10 renal 88.8% | ACHN renal 71.2% | CCRF-CEM leukemia 60.6% | MOLT-4 leukemia 52.8% | SR leukemia 38.3%

Cn1c(=O)c2c(nc(Br)n2CCC(=O)Nc2ccc(F)cc2)n(C)c1=O
inactive: HT29 colon 96.3% | SNB-75 CNS 89.1% | SNB-19 CNS 103% | U251 CNS 96.7% | PC-3 prostate 95.9% | SK-MEL-5 melanoma 111% | LOX IMVI melanoma 89.9% | SK-MEL-28 melanoma 112% | SK-MEL-2 melanoma 100% | EKVX NSCLC 108% | SN12C renal 106% | UO-31 renal 78.3% | TK-10 renal 103% | ACHN renal 102% | CAKI-1 renal 93.7% | A498 renal 98.2% | CCRF-CEM leukemia 99.5% | MOLT-4 leukemia 95.9% | SR leukemia 107%

COc1cc(C2NC(c3ccc(Cl)cc3)C(C)/C(=N/NC(N)=S)C2C)cc(OC)c1OC (stereo not drawn)
inactive: HT29 colon 64.7% | SNB-75 CNS 81% | SNB-19 CNS 78.2% | U251 CNS 73.4% | PC-3 prostate 73.8% | SK-MEL-5 melanoma 79.4% | UACC-62 melanoma 94% | SK-MEL-2 melanoma 83.6% | EKVX NSCLC 107% | SN12C renal 94.7% | UO-31 renal 76.7% | TK-10 renal 103% | ACHN renal 93.2% | CAKI-1 renal 51.1% | A498 renal 129% | CCRF-CEM leukemia 89.8% | MOLT-4 leukemia 70.7% | SR leukemia 98.6%

CC(C)[C@]12O[C@H]1[C@@H]1O[C@]13[C@]1(O[C@H]1C[C@H]1C4=C(CC[C@@]13C)C(=O)OC4)[C@@H]2OC(=O)CN(C)C
inactive: SNB-19 CNS 23% | U251 CNS 15.4% | PC-3 prostate 19.6% | SN12C renal 29.1% | CCRF-CEM leukemia 12.4%
active: HT29 colon 0.899% | SNB-75 CNS -65.4% | SK-MEL-5 melanoma -20.1% | UACC-62 melanoma -34.8% | SK-MEL-28 melanoma 1.04% | SK-MEL-2 melanoma -60% | EKVX NSCLC -26.9% | UO-31 renal -5.89% | TK-10 renal 4.34% | ACHN renal 9.59% | CAKI-1 renal -48.5% | A498 renal -36.4% | MOLT-4 leukemia -11.7% | SR leukemia -2.85%

COc1cc2c(c(OC)c1OC)-c1ccc(NN(C(=O)c3ccccc3)C(=O)c3ccccc3)c(=O)cc1[C@@H](NC(C)=O)CC2 (tested in a mixture with another compound)
active: HT29 colon 6.31% | CAKI-1 renal -2.24%
inactive: SNB-75 CNS 27.7% | SNB-19 CNS 49.1% | U251 CNS 24.8% | PC-3 prostate 40.9% | SK-MEL-5 melanoma 20.2% | UACC-62 melanoma 59.6% | SK-MEL-28 melanoma 52.9% | SK-MEL-2 melanoma 10.4% | EKVX NSCLC 30.8% | SN12C renal 64.8% | UO-31 renal 62.3% | TK-10 renal 40.8% | ACHN renal 63% | A498 renal 15.1% | CCRF-CEM leukemia 41.9% | MOLT-4 leukemia 22.8% | SR leukemia 18.1%
